# Measured values from PubChem BioAssay AID1671202 (University of Kansas High Throughput Screening Laboratory, 2021).
# Where “and” joins values, the source holds several entries; their conditions need not be identical. Equal entries are not always repeated. Screen size: about 190,000 compounds; about 6,900 (3.6%) were called active. The sample holds actives, similar compounds and a random draw of the others, so the mix is not that of the screen. Values without a mark were called inactive. Cut-off read from the data, not from the text of the source: active = inhibition above about 50%; inactive = the rest.
# Biological target: Huntingtin (Homo sapiens) (UniProt P42858)
# Assay: mutant huntingtin-calmodulin interaction inhibitors – biochemical, AlphaScreen, primary screen (AID 1671202);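 note: 0% = both proteins with DMSO and 100% = one protein alone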
# Conditions: AlphaScreen His-mHTT/GST-CaM binding, luminescence; at 15 µM, active compounds read high
# Chain of Huntingtin (Homo sapiens) (P42858 whole entry, looked up, stated change not applied): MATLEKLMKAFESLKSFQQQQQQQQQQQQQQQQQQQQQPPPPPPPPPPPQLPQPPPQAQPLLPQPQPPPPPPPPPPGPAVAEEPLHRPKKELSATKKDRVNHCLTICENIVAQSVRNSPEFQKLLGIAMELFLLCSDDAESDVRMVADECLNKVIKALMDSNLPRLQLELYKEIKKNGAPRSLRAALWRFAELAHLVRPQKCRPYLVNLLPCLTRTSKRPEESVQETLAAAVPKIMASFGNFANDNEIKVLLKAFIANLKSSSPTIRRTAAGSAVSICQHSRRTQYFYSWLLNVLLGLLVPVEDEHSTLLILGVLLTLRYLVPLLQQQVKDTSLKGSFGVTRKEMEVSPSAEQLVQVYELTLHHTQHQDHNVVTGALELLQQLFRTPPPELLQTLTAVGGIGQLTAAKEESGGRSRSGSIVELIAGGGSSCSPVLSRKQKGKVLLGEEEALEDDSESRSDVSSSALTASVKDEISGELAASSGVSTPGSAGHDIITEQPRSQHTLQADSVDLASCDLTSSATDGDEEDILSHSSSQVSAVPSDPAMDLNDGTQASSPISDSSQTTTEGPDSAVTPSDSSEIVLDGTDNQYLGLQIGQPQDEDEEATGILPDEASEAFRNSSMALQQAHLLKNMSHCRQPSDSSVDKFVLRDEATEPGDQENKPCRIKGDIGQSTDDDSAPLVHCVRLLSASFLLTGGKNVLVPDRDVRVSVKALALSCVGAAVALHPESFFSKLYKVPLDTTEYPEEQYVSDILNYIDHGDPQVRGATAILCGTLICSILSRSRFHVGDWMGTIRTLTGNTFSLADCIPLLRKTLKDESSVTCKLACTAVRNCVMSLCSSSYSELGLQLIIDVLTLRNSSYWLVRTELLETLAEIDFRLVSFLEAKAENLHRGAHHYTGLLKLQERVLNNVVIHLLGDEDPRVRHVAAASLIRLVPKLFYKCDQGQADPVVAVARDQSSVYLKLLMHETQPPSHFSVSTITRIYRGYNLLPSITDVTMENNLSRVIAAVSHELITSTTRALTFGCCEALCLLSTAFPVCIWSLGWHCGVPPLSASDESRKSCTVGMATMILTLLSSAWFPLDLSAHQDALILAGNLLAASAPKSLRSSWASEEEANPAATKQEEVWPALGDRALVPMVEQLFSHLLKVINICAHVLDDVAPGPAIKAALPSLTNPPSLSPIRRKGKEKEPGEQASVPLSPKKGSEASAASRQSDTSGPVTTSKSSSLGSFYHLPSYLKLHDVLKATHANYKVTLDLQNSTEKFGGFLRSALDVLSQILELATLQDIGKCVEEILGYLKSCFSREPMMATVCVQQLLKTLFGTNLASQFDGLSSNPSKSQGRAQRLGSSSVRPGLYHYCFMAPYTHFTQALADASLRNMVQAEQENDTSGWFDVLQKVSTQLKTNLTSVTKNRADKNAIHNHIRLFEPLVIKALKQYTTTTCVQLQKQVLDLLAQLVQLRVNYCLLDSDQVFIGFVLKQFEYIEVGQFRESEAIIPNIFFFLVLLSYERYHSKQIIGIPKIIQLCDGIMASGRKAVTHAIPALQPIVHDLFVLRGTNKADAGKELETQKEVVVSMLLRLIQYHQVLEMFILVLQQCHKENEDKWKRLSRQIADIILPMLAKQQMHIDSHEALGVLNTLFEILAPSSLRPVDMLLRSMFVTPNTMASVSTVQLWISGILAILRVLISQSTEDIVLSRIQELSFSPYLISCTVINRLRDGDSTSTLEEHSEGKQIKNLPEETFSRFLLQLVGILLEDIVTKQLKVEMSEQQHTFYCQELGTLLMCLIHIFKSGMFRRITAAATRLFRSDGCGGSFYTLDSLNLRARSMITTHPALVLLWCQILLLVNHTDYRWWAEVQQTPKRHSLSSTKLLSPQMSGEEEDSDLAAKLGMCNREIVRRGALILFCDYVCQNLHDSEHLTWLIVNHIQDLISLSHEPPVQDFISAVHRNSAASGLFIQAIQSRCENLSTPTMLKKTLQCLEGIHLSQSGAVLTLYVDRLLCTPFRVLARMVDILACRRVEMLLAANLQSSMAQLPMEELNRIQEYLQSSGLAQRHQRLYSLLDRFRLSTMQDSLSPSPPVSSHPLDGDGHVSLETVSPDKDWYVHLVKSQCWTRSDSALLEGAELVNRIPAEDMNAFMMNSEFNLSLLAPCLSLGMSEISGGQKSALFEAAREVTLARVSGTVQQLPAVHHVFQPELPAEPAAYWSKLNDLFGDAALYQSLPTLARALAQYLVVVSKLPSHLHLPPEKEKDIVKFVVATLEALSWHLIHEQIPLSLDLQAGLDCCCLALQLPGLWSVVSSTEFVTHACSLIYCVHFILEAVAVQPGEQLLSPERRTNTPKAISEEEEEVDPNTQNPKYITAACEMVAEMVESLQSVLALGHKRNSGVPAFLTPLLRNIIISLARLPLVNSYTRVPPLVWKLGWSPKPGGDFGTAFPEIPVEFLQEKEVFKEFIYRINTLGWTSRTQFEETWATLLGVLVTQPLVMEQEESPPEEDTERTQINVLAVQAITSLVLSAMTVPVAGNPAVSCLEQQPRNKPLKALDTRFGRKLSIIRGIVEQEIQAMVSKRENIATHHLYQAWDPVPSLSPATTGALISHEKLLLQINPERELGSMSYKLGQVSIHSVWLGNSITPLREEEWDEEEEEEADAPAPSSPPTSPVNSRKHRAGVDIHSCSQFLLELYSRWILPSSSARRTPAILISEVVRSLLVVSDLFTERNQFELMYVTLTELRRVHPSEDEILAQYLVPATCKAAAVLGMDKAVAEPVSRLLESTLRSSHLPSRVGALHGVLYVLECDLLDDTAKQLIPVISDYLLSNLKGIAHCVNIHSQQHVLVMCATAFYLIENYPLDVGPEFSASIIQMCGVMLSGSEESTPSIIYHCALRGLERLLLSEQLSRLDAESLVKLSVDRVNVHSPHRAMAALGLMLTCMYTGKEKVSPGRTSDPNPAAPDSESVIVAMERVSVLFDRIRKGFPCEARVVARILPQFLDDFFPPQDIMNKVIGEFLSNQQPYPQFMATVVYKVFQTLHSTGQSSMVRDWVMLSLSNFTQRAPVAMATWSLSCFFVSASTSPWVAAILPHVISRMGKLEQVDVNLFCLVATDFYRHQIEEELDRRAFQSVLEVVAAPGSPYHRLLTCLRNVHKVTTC
row,SMILES,inhibition
1,COc1ccc(C2=NOC(C(=O)N3CCC4(CC3)OCCO4)C2)cc1OC (stereo unspecified),-8.22%
2,CN(C)c1ccc(C(=O)N2CCCC(c3ccnc(Nc4cccc(F)c4)n3)C2)cc1 (stereo unspecified),80.1% (active)
3,O=C1c2ccccc2C(=O)N1CN(C(=O)c1ccc([N+](=O)[O-])cc1)c1ccc(F)cc1,1%
4,O=C(CCc1ccccc1)NCc1cccnc1-c1ccccc1,-6.5%
5,CC(NC(=O)C1CCN(c2nccn3nc(-c4cccs4)cc23)CC1)c1ccccc1 (stereo unspecified),59.4% (active)
6,CCCc1cc2c(=O)c(-c3ccc4c(c3)OCO4)c(CC)oc2cc1OC(=O)CC,-12.9%
7,Cc1cc(C(=O)NCc2ccc(C)o2)c2cccc(-c3cccs3)c2n1,-56.5%
8,COc1ccc(Cl)cc1C(=O)N1CCN(c2ccc3nnc(-c4ccco4)n3n2)CC1,72% (active)
9,Cc1nn(-c2ccccc2)c(Cl)c1C(=O)N1CCOCC1,1%
10,Cc1cc2c(N3CCC(C(=O)Nc4cccc(F)c4)CC3)nccc2s1,45.2%
11,CCCn1c(C2CCN(C(=O)CCC3CCCC3)C2)nc2cccnc21 (stereo unspecified),19.8%
12,Cc1cc(C(=O)N2CCC(CCOc3ccc(F)cc3)CC2)no1,-3.47%
13,CC(C)Cn1cc(C(=O)NC2CCCCCC2)c2c3ccccc3n(C)c2c1=O,1%
14,COc1ccc(-c2nnc(N3CCC(C(=O)NC4CCCCC4)CC3)o2)cc1,7.1%
15,CCOc1cccc2cc(C(=O)Nc3ccc(Cl)cc3Cl)c(=O)oc12,1%
16,COc1ccc(NC(=O)N2CCC(CCOc3ccccc3)CC2)cc1,3.99%
17,O=C1C=CC(=NOC(=O)/C=C/c2ccccc2)C=C1,100% (active)
18,O=C(c1ccc2c(c1)OCO2)N1CCOCC1,1%
19,O=C1NC(=O)/C(=C/c2ccc(-c3ccccc3[N+](=O)[O-])o2)S1,37%
20,O=C1NC(=O)/C(=C\c2ccc(-c3cccc(Cl)c3)o2)S1,58% (active)
21,COc1ccc(-c2c(C)cc3oc(=O)cc(-c4ccccc4)c3c2C)cc1OC,-2.2%
22,C=CCn1c(=O)c2cnc(-c3ccc(Cl)cc3)nc2n(C)c1=O,-3.7%
23,Cc1ccccc1NC(=O)N1CCC(c2cc(N)on2)CC1,-11.4%

row,SMILES,inhibition
1,CC(C)c1c(C2CCN(C(=O)c3cccc(F)c3)CC2)noc1N,-1.9%
2,Cc1cc(C(=O)Nc2ccccc2)nc2ccnn12,-10.8%
3,Clc1ccccc1C1CC(c2ccccc2)n2ncnc2N1 (stereo unspecified),3.6%
4,Cc1cc2c(cc1C)NC(c1ccc(Cl)s1)C1=C(CC(C)(C)CC1=O)N2 (stereo unspecified),51% (active)
5,CC1CC(C)CN(S(=O)(=O)c2ccc(C(=O)Nc3nc(-c4ccccn4)cs3)cc2)C1 (stereo unspecified),17%
6,O=C(Nc1ccc2c(c1)OCO2)N1CCOc2ccccc21,7.08%
7,COCCCNC(=O)c1cnn2c(C(F)(F)F)cc(-c3cccs3)nc12,10%
8,COCCCN1COc2ccc3c(=O)c(Oc4ccc(OC)cc4)coc3c2C1,-5.5% and 3.6%
9,COc1ccc(/C=C2/C(=O)N(c3ccccc3)N=C2C)c(OC)c1,25%
10,O=C(NC1CCCC1)C1CCNCC1,-0.4%
11,O=S(=O)(c1ccccc1)c1cccs1,-6.17%
12,CCOC(=O)N1CCC2(CC1)N=C(c1ccccc1O)CC(c1ccc(F)c(Cl)c1)N2 (stereo unspecified),51.8% (active)
13,CCOc1ccc2c(=O)c(Oc3ccccc3)coc2c1,-2.3%
14,CN(C)C(=O)C1CCN(c2nc3ccc(-c4cccc(F)c4)nc3s2)CC1,0.2%
15,O=C(c1ccc(C(F)(F)F)cc1)N1CCN(c2nc(CN3CCCC3)cs2)CC1,1.28%
16,COc1ccc(OC)c(-c2cc(C(=O)Nc3nc4c(s3)CCCC4)n(C)n2)c1,16.3%
17,N#CC1=C(N)N2CCN3C(N)=C(C#N)C1(c1ccccc1)C23c1ccccc1 (stereo unspecified),21%
18,COc1ccc(NC(=O)N2CCCC2c2nc(-c3ccccc3C)no2)cc1 (stereo unspecified),7.96%
19,CCOC(=O)CC1(NC(=O)N2CCn3cccc3C2Cc2ccccc2)CCCCC1 (stereo unspecified),46.3%
20,Cc1cc(OCC(=O)N2N=C(C(F)(F)F)CC2(O)C(C)(C)C)ccc1Cl (stereo unspecified),100% (active)
21,O=[N+]([O-])c1ccc(N2CCN(CC3CC4C=CC3C4)CC2)cc1 (stereo unspecified),19.4%
22,COc1ccc(NC(=O)C2CC(=O)N(C)C(=Nc3ccc(C)c(C)c3)S2)cc1 (stereo unspecified),22%
23,COc1cc(/C=C(\C#N)c2nc3ccccc3[nH]2)ccc1OCC#N,12%

row,SMILES,inhibition
1,O=[N+]([O-])c1ccccc1S(=O)(=O)Nc1cccc2cccnc12,98.6% (active) and 99% (active)
2,COc1cc2c(-c3ccccc3)c(C)oc2cc1CN1CCN(c2ncccn2)CC1,62.2% (active)
3,Cc1cccc(C2C3=C(CCCC3=O)N=C3c4ccccc4C(=O)C32)c1 (stereo unspecified),8%
4,O=C(Nc1ccc(N2CCN(C(=O)C3CCCC3)CC2)nc1)c1ccc(F)cc1F,1.5%
5,Cc1ccc(CNC(=O)C2CC(=O)N(C3CCCCC3)C2)cc1 (stereo unspecified),2.18%
6,CCNC(=O)c1c(O)c2cccc3c2n(c1=O)CC3,0%
7,CC(=O)N(C)C1(C(=O)NC2CCCCC2)CCCCC1,4%
8,COc1ccc(CC(=O)Nc2ccc(S(=O)(=O)Nc3c(C)cc(C)cc3C)cc2)cc1,13%
9,COc1ccc(-c2cc3nc4c(c(=O)n3[nH]2)CN(C(=O)c2ccc(C)nc2)CC4)cc1,1.93%
10,Cc1nn(-c2ccccc2)c(C)c1N1CCN(C(=O)c2cc(-c3ccccc3)n[nH]2)CC1,98.9% (active)
11,COc1cccc(C=C2Oc3c(ccc(O)c3CN3CCCCC3C)C2=O)c1OC (stereo unspecified),15.7%
12,CC(C)CNC(=O)C(=O)NCC(c1ccco1)S(=O)(=O)c1cccs1 (stereo unspecified),-9.6%
13,Cc1ccc2c(c1)NC1(CCN(C(=O)c3ccccc3)CC1)c1cccn1-2,84.3% (active)
14,O=C(NCCSc1c[nH]c2ccccc12)c1ccc(Cl)c([N+](=O)[O-])c1,37%
15,Cn1cc(C2=CCN(S(=O)(=O)c3cccc(Cl)c3)CC2)c2cccnc21,0.52%
16,O=C1OC(c2ccc(Cl)cc2Cl)=N/C1=C\c1ccc(F)cc1,2%
17,CCN(CC)S(=O)(=O)N(CC(=O)NC(C)(C)C)Cc1ccc(F)cc1,-4%
18,COc1ccccc1N1CCN(C(=O)c2cc(-c3ccc(Cl)c(Cl)c3)on2)CC1,-3%
19,CN1CCN(c2cc(C(=O)O)c3cc(F)ccc3n2)CC1,3.5%
20,COCCOCC1CCN(C(=O)c2cccc(N(C)C)c2)CC1,-11.5%
21,COc1ccc(CNc2nccs2)cc1,5.7%
22,O=C(Nc1cccc(F)c1)N1CCC(N2CCN(Cc3ccc(F)cc3)C2=O)CC1,13%
23,CCc1cccc(NS(=O)(=O)c2ccccc2[N+](=O)[O-])c1,10.6%

row,SMILES,inhibition
1,O=C(c1ccc(F)cc1)N1CCc2nc[nH]c2C1,-20.2%
2,O=C(NCc1ccccc1F)c1cc2n(n1)CCCC2,-5.1%
3,CCOc1ccccc1NC(=O)Nc1ccc2c(c1)CN(C(=O)c1ccco1)CC2,28.9%
4,Cc1ccc(N2C(=O)C3C4C=CC(CC4)C3C2=O)cc1Cl (stereo unspecified),-5%
5,COc1ccccc1OCCCCOc1ccccc1OC,-8.5%
6,COc1ccc(CCCN)cc1OC,-2.8%
7,O=C(CSc1nc(-c2ccccc2)nc2c1CCCC2)c1ccc(O)c(O)c1,52% (active)
8,CC(=O)N1CCN(c2nc3c(s2)CC(C(=O)NCCCN2CCC(C)CC2)CC3)CC1 (stereo unspecified),4.75%
9,Cc1cccc(CN2Cc3cccc4c3[C@H](C=CC4)CC2=S)c1,3.5%
10,N#CC1=C2C=CC(O)=CC2OC=C1N (stereo unspecified),55.1% (active)
11,CC(=O)Nc1cccc(N=Cc2ccc(Cl)cc2Cl)c1,-2%
12,Cc1cccc(NC(=O)c2cc(F)ccc2F)n1,-3%
13,CN(CC(=O)N1N=C(c2cccs2)CC1c1ccccc1F)C(=O)C1CCCC1 (stereo unspecified),23%
14,O=C1[C@H]2OC[C@H](O2)[C@@H]2[C@H]1[C@H]1C=Cc3ccccc3N1[C@@H]2C(=O)c1ccc(F)cc1,91.4% (active)
15,O=C(Nc1ccccc1-c1nc2ccccc2[nH]1)c1ccccc1Br,51% (active)
16,Cc1cc(OCC(=O)Nc2ccc(Cl)cn2)ccc1Cl,-7%
17,O=C(Nc1cccn2cnnc12)c1ccccn1,62% (active)
18,CCOC(CNC(=O)c1ccc2c(c1)nc(C)n2-c1cc(Cl)ccc1OC)OCC,52% (active)
19,COc1ccc(C)cc1NC(=O)N1CCc2c(c(COCc3ccccc3F)nn2C)C1,33.8%
20,COc1ccc(S(=O)(=O)N2CCC(C(=O)N3CCOCC3)CC2)cc1OC,-0.7%
21,CN1CCC(=O)N([C@H](CO)Cc2ccccc2)CC1,-6.6%
22,CCN1c2ccc(C)cc2C(=O)NC12CCN(C(=O)c1cc(F)cc(F)c1)CC2,3.5%
